Reference: PubChem BioAssay (NCI)
Compounds without any hit were thinned out: in the full panel of roughly 83,000, 20% have a hit.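 Results are percent growth after 48 hours of single-concentration exposure. 100 means growth as in untreated cells, lower positive values show inhibition; negative values down to -100 show cell death.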 A number with no mark means an inactive call. Activity calls are given as the source filed them. Rule for the calls: active = growth percent below 10; inactive = the rest.

How the values were obtained:
Assay in all cases: NCI-60 one-dose screen, 48 h (100 = growth as untreated, 0 = no growth, -100 = all killed)
Details in all cases: 10 µM unless noted
SR leukemia = system: SR leukemia
RPMI-8226 leukemia = system: RPMI-8226 leukemia
OVCAR-8 ovarian = system: OVCAR-8 ovarian
OVCAR-5 ovarian = system: OVCAR-5 ovarian
OVCAR-4 ovarian = system: OVCAR-4 ovarian
SK-OV-3 ovarian = system: SK-OV-3 ovarian
IGROV1 ovarian = system: IGROV1 ovarian
HS 578T breast = system: HS 578T breast
NCI/ADR-RES ovarian = system: NCI/ADR-RES ovarian

| SMILES | growth (SR leukemia) | growth (RPMI-8226 leukemia) | growth (OVCAR-8 ovarian) | growth (OVCAR-5 ovarian) | growth (OVCAR-4 ovarian) | growth (SK-OV-3 ovarian) | growth (IGROV1 ovarian) | growth (HS 578T breast) | growth (NCI/ADR-RES ovarian) |
| --- | --- | --- | --- | --- | --- | --- | --- | --- | --- |
| CN1CCC(n2cc(Nc3ncc4c(=O)n(-c5c(Cl)cccc5Cl)cc(Br)c4n3)cn2)CC1 | -21.4% (active) | 20.7% | 6.91% (active) | 43.5% | 33.8% | 32.7% | 15% | 45.1% | 34% |
| NS(=O)(=O)c1ccc(-n2cc(CN3CCNCC3)nn2)cc1 | 100% | 110% | 110% | 106% | 105% | 110% | 112% | 111% | 111% |
| CCn1c(SCC(=O)Nc2cccc(C(=O)/C=C/c3cc(OC)c(OC)c(OC)c3)c2)nc2ccccc2c1=O | 5.81% (active) | -7.09% (active) | 34.3% | 27.7% | 39.9% | 102% | 13% | 59.3% | 14.1% |
| CN1CCN(Cc2ccc(NC(=O)c3cncc(C#Cc4cnc5ccc(NCCCO)nn45)c3)cc2C(F)(F)F)CC1 | -15.6% (active) | -36.9% (active) | -8.06% (active) | 4.78% (active) | -19.9% (active) | -47.5% (active) | 9.68% (active) | -26.5% (active) | 74.1% |
| CN1CCN(c2nc(-c3csc(-c4ccccc4)n3)cc3ccccc23)CC1 | -20.7% (active) | 14.1% | 62.4% | 59.4% | 72.7% | 81.8% | 26.2% | 60.6% | 65.8% |
| CC(O)c1cc2ccccc2c(=O)o1 (configuration not stated) | 96.2% | 96.8% | 102% | 103% | 100% | 99.8% | 107% | 103% | 101% |
| COc1ccc(CCN2C(=O)CSC2=S)cc1 | 65.8% | 33.3% | 102% | 95.7% | 92.8% | 111% | 109% | 99.4% | 98.4% |
| CCOC(=O)c1c(Nc2ccccc2)nn2c(-c3ccccc3)ccnc12 | 74.4% | 30.7% | 96.1% | 93.4% | 95.9% | 102% | 110% | 91.9% | 87.6% |
| NS(=O)(=O)c1ccc(Nc2nc(N/N=C/c3ccc(Cl)cc3)nc(Nc3ccccc3)n2)cc1 | 19% | 54.7% | 67.9% | 83.4% | 83.6% | 104% | 66.8% | 64.7% | 97.5% |
| CCc1cccc2c3c(sc12)C(c1ccc(Cl)cc1)C(C#N)=C(/N=C/c1ccc(Cl)cc1)O3 (configuration not stated) | 13.9% | 8.79% (active) | 28.1% | 32.9% | 79.1% | 55.4% | 28.1% | 8.08% (active) | 5.33% (active) |
| CCN1CCN(Cc2ccc(C(=O)Nc3ccc(C)c(Oc4ccc(-c5[nH]nc6ncnc(N)c56)cc4)c3)cc2C(F)(F)F)CC1 | 11.3% | 65.8% | 96.7% | 94.9% | 87% | 99.8% | 82.1% | 64.9% | 67.2% |
| CC(C)(C)n1nnnc1C(Nc1cccc2c1OCO2)c1cc2cccc3ccc4cccc1c4c32 (configuration not stated) | 82.3% | 55.3% | 90% | 91.9% | 79.2% | 94.5% | 81.2% | 88.7% | 83.5% |
| O=C(Nc1nonc1-c1ccccc1)c1ccc(C(F)(F)F)cc1 | 85.6% | 74.2% | 86.6% | 100% | 91.2% | 112% | 96.4% | 101% | 85.2% |
| O=C(c1ccc(O)c(C(=O)N2Cc3ccc(OCCC[P+](c4ccccc4)(c4ccccc4)c4ccccc4)cc3C2)c1)N1Cc2cccc(F)c2C1 | 54.5% | 31.8% | 77.5% | 102% | 91.4% | 114% | 43.8% | 72.4% | 108% |
| Nc1nc(-c2cccc([N+](=O)[O-])c2)c(N=Nc2ccc([N+](=O)[O-])cc2Cl)s1 | 5.91% (active) | -6.23% (active) | 7.59% (active) | 21% | 16.3% | -11% (active) | 30.6% | -4.26% (active) | 6.4% (active) |
| COc1cc2oc(-c3cccc(C(=O)N[C@@H](CC(C)C)C(=O)OC(C)(C)C)c3)cc(=O)c2c(OC)c1OC | 42.1% | 37.4% | 49.3% | 93% | 69.6% | 111% | 71.5% | 56.9% | 49% |
| Nc1nc(-c2cccc([N+](=O)[O-])c2)c(N=Nc2ccccc2)s1 | 56.1% | 52.9% | 58.2% | 79.4% | 59.2% | 62.3% | 82.5% | 70.4% | 54.9% |
| COc1ccc2[nH]cc(/C=N/Nc3nc4ccccc4s3)c2c1 | 45.5% | 47.2% | 67.1% | 73.2% | 67.2% | 65.7% | 29.8% | 60.6% | 66% |
| Cc1occc1-c1nc2s/c(=C/c3ccc(-c4cc(C(F)(F)F)ccc4Cl)o3)c(=O)n2n1 | 101% | 99.5% | 103% | 105% | 102% | 110% | 103% | 98.1% | 109% |
| Cc1cccc2c3c(sc12)C(c1ccc(F)cc1)C(C#N)=C(/N=C/c1ccc(Cl)cc1)O3 (configuration not stated) | 10.5% | 19.7% | -3.92% (active) | 23.5% | 70% | 34.8% | 22.5% | 1.34% (active) | 2.96% (active) |
| COc1ccc(NC2=C(Cl)C(=O)c3nc(C)ccc3C2=O)cc1OC | 0.922% (active) | 47.3% | 92.6% | 105% | 71.4% | 91.8% | 19.6% | 119% | 94.7% |
| COc1cc(-c2nc(SC(C)C)n(C(C)C)c(=O)c2C#N)ccc1OCc1ccccc1 | 39.9% | 78.4% | 77% | 93.2% | 4.7% (active) | 103% | 67.1% | 70.1% | 76% |
| COc1ccc([C@@H]2[C@@H](O)C(=O)N2c2cc(OC)c(OC)c(OC)c2)cc1F | 8.72% (active) | 21.5% | -5.69% (active) | 31.5% | 63.2% | 28.3% | 18.9% | -2.79% (active) | -6.67% (active) |
| COc1ccc(/C=C/C(=O)c2cc(S(N)(=O)=O)c(OC)cc2OC)cc1 | 23.4% | 60.9% | 93% | 98.3% | 103% | 97.2% | 81.8% | 89.1% | 85.8% |
| Cc1ccc(C(=O)NN2C(=O)/C(=C/C=C/c3ccco3)SC2=S)cc1 | 84.5% | 102% | 99.7% | 100% | 92.8% | 107% | 98.4% | 96.5% | 97.5% |
| COc1cc2oc(-c3cccc(N)c3)cc(=O)c2c(OC)c1OC | 87.2% | 97.8% | 98.7% | 101% | 99.7% | 125% | 107% | 115% | 106% |
| C=CCn1c(SCC(=O)Nc2ccc(C(=O)/C=C/c3ccc(C)cc3)cc2)nnc1-c1c[nH]c2ccccc12 | 71.7% | 34.9% | 90.9% | 99.6% | 81.3% | 105% | 78.4% | 96.9% | 98.4% |
| COCCNc1ccc2ncc(C#Cc3cncc(C(=O)Nc4ccc(CN5CCN(C)CC5)c(C(F)(F)F)c4)c3)n2n1 | -6.69% (active) | -26.7% (active) | -5.34% (active) | 3.94% (active) | -10.6% (active) | -63% (active) | -12% (active) | -33.9% (active) | 43.9% |
